The panel holds about 83,000 compounds, 20% with a hit somewhere; the sample as a whole holds those more often.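 96-well plates, one dose, 48 hours. Percent growth reported; active if below 10.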 A number with no mark means an inactive call. The source made the active and inactive calls.
What was measured:
Test in all cases: NCI-60 one-dose screen, 48 h (100 = growth as untreated, 0 = no growth, -100 = all killed)
Conditions in all cases: 10 µM unless noted
[1] = test system: NCI-H23 lung
[2] = test system: NCI-H226 lung
[3] = test system: NCI-H322M lung
[4] = test system: HOP-62 NSCLC
[5] = test system: NCI-H460 lung
[6] = test system: HOP-92 NSCLC
[7] = test system: NCI-H522 lung
[8] = test system: A549/ATCC NSCLC
[9] = test system: 786-0 renal
[10] = test system: COLO 205 colon

| SMILES | growth [1] | growth [2] | growth [3] | growth [4] | growth [5] | growth [6] | growth [7] | growth [8] | growth [9] | growth [10] |
| --- | --- | --- | --- | --- | --- | --- | --- | --- | --- | --- |
| COC1=CC(c2ccc[nH]2)=N/C1=C\c1[nH]c(C)c(C(=O)CCCCCCCCC(=O)O[C@H]2CC[C@H]3C4CCc5cc(O)ccc5C4CC[C@]23C)c1C (stereo not given in full) | 40.3% | 24.9% | 51.5% | 50.7% | 14.9% | -14.6% (active) | 15% | 4.12% (active) | 19.9% | 18.5% |
| N#Cc1c(N)n(C2OC(CO)C(O)C2O)c2ncnc(N)c12 (stereo not given) | -8.8% (active) | 12.1% | -27.6% (active) | -12.7% (active) | 0.304% (active) | -21.3% (active) | -56.1% (active) | 1.3% (active) | -7.63% (active) | -32.8% (active) |
| COc1ccc2c(c1)CCCC21C(=O)Nc2c(Cl)cccc21 (stereo not given) | 86% | 85.9% | 88.1% | 55.7% | 94.4% | 72.3% | 27.7% | 68.7% | 78.9% | 80.6% |
| Oc1c(C(c2ccc(F)cc2)N2CCCCC2)ccc2cncnc12 (stereo not given) | 16.1% | -0.0481% (active) | 19.4% | 11.6% | 4.38% (active) | -14.4% (active) | 4.34% (active) | 5.08% (active) | 23.1% | -30.1% (active) |
| O=c1c2sc3ncc(Cl)cc3c2nnn1-c1cccc(Cl)c1 | 83.8% | 33.4% | 56.8% | 47.7% | 22% | 63.8% | 82% | 42.5% | 72.5% | 89.4% |
| C=CCn1c(SCC(=O)Nc2ccc(C(=O)/C=C/c3ccccc3)cc2)nnc1-c1ccc(OC)c(OC)c1 | 80.7% | 85.9% | 85.9% | 99.1% | 88.2% | 82.7% | 68.3% | 61% | 75.6% | 91.2% |
| COc1ccc(-c2cn(-c3cccc(C(=O)/C=C/c4ccc(O)c(OC)c4)c3)c(=O)[nH]2)cc1 | 62.5% | 93.6% | 64.8% | 113% | 31.7% | 22.6% | -4.38% (active) | 31.5% | 34.5% | 105% |
| O=C(CN1CCN(c2ccccc2)CC1)N1CCN(c2nnc(-c3ccc(Cl)cc3)c(-c3ccc(Cl)cc3)n2)CC1 | 82.3% | 68% | 89.9% | 66% | 47.9% | 71.3% | 59.7% | 54.8% | 40.1% | 51% |
| CC(=O)c1ccc(-n2c(-c3cc(-c4ccsc4)n[nH]3)n[nH]c2=S)cc1 | 102% | 99.6% | 101% | 112% | 105% | 89.9% | 82.6% | 98.3% | 101% | 117% |
| NC(=O)c1noc(C(=O)c2ccccc2)c1N | 101% | 89.8% | 104% | 114% | 102% | 107% | 80.4% | 89.1% | 97.9% | 111% |
| O=C(Nc1ccc2ncnc(Nc3ccc(F)c(Cl)c3)c2c1)c1cccs1 | 81.6% | 58.1% | 19.3% | 72.7% | 39.6% | 38% | 31.4% | 43.3% | 14.8% | 106% |
| CCCCCCCCCCCCCCCCS(=O)(=O)Nc1cc(C(=O)NN)cc(C(=O)NN)c1 | 99.1% | 73.1% | 56.9% | 76.1% | 95.6% | 92.2% | 78.4% | 91.8% | 96.2% | 83.2% |
| CCN(C)CCCOc1ccc(/C(=C(\C)Cc2cccc(OC)c2)c2ccc(OC(C)=O)cc2)cc1 | 93.9% | 86.2% | 98.5% | 97% | 105% | 99.2% | 94.3% | 104% | 101% | 107% |
| COc1cc2c(cc1OC)C(=O)C(Br)CC2 (stereo not given) | 45.8% | 90.8% | 102% | 51% | 75% | 20.2% | -17.3% (active) | 80.1% | 63.8% | 24.6% |

Source: PubChem BioAssay (NCI)
